Tau fibril FP = inhibitors of human tau fibril formation. P10636. K18 P301L tau heparin fibrillization, Alexa594 FP, 6 h. Potency, µM (doses to about 57.7 µM), for the others: top-dose activity, negative = inhibition, actives largely listed as inhibitors. 0.39% of 280,000 active. AID 1468; note: potency is the fitted concentration of half-maximal effect; nearly all actives have a fitted effect of over 55% in size
Target sequence (P10636 561-689 P618L limits assumed): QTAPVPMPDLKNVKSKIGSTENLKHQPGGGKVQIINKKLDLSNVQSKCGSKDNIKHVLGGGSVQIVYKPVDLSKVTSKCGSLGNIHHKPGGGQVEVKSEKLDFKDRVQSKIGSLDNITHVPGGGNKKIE
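Quantitative HTS format: compounds meet 15 uM recombinant K18 P301L tau and Alexa 594-tau tracer in 100 mM sodium acetate pH 7; 20 uM heparin triggers fibrillization at 37 C over 6 hr; FP gives the signal.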
Tau fluor counter = counter-screen for tau fibril formation inhibitors. Potency, µM (doses to about 57.7 µM), for the others: at the top dose activity change, negative = decrease. tau K18 P301L Alexa594 fluorescence, heparin fibrillization. 0.93% of 280,000 active. AID 1463; note: potency is the fitted concentration of half-maximal effect; nearly all actives have a fitted effect of over 55% in size
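Human tau K18 P301L (15 uM unlabeled, 0.24 uM Alexa 594-labeled) in 100 mM sodium acetate pH 7 with 20 uM heparin, 6 hr at 37 C. ThT 30 uM added, 1 hr ambient; Alexa 594 FP and total fluorescence read at 555/632 nm.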
Coupling enz = inhibits coupling enzyme system, counter-screen for aldolase hits. coupling enzyme system counterscreen, AmpLite Red fluorescence. activity change, negative = inhibition, % at 58.2 µM, hits read low. 0.67% of 290,000 active; in the data active = activity change below about -30%
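Counterscreen lacking aldolase: glyceraldehyde-3-phosphate coupling-enzyme reagent preincubated 10 min at RT with compound (at 57.5 uM final), then substrate/coupling system with AmpLite Red added; fluorescence read at 525/598 nm after 20 min RT.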
KDM4E inh = inhibitors of human JMJD2E histone demethylase; B2RXH2; JMJD2E catalytic domain, FDH-coupled NADH fluorescence (FDH is formaldehyde dehydrogenase); Potency, µM (doses to about 57.1 µM), without a hit: top-dose activity change, negative = inhibition, usual class: inhibitors; 1.6% of 230,000 active; AID 2147; active = well fitted inhibition curve with a large enough effect, not every such curve was filed as active; inconclusive = small, poorly fitted or top-dose-only effect, or another doubt; inactive = no such curve, though single readings can be large or run the other way;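 note: potency is the fitted concentration of half-maximal effect; 0% = wells with enzyme and -100% = buffer wells without enzyme; nearly all actives have a fitted effect of over 50% in size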
Target sequence (B2RXH2 1-337 limits assumed): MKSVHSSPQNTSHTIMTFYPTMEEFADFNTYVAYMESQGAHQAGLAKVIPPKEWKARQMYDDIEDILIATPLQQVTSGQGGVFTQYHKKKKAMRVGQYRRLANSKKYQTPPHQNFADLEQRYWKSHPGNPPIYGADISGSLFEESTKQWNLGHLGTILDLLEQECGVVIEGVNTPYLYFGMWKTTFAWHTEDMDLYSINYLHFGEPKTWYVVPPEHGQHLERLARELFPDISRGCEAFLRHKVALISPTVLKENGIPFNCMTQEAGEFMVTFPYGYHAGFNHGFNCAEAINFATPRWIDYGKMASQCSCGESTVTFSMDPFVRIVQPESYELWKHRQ
Tau fibril ThT = tau fibrillization inhibition (ThT binding). P10636. recombinant tau K18 P301L, heparin-induced fibrillization, ThT fluorescence. Potency, µM (highest dose often 57.4 µM), inactives show top-dose activity, negative = inhibition, usual class: inhibitors. 2.1% of 270,000 active. AID 1460; note: potency is the fitted concentration of half-maximal effect; nearly all actives have a fitted effect of over 55% in size
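ThT emission at 510 nm, taken 1 hr after adding 30 uM dye, quantifies aggregates formed when 20 uM heparin acts on human tau K18 P301L for 6 hr at 37 C.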
Sfp PPTase inh = inhibitors of Bacillus subtilis Sfp phosphopantetheinyl transferase; Biochemical Sfp PPTase activity, qHTS; Potency, µM, for the others: largest response in the series, negative = inhibition, actives largely listed as inhibitors; 3.5% of 310,000 active;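 note: the enzyme is Sfp with the accession as filed and its product quenches rhodamine fluorescence; potency is the fitted concentration of half-maximal effect; 0% = enzyme reaction without inhibitor and -100% = no enzyme wells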
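With Hepes-Na pH 7.6 buffer containing 10 mM MgCl2, Sfp (15 nM) modified BHQ-2-YbbR (12.5 uM) using rhodamine-CoA (5 uM). Two reads 30 minutes apart at 525/598 nm yielded each well's rate.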
* = called active by the depositor; [ ] = dose if it differs, or a comment. Hits are enriched below; roughly 5.3% of the tested compounds scored in any of these assays. Unless noted, calls come from the whole dose curve; as a rule, active = well fitted curve in the direction sought with a large enough effect; inconclusive = small, poorly fitted or top-dose-only effect, or another doubt; inactive = no such curve, though single readings can be large; an effect the other way counts as inactive or inconclusive. Unless noted, % is set by controls: 0 for no effect and ±100 for the full control effect.

Screening Cc1ccc(NN2C(=O)C=C(c3ccccc3)C2=O)cc1 returned Tau fibril FP -12.7%, Tau fluor counter -2.8%, Coupling enz 3.5, KDM4E inh 6.1%, Tau fibril ThT inconclusive and Sfp PPTase inh 11.2µM*.
Screening CCn1c(=NC(=O)c2ccc(S(=O)(=O)N3CCCCC3)cc2)sc2cccc(OC)c21 returned Tau fibril FP -9.3%, Tau fluor counter -18.0% and Tau fibril ThT -3.3%.
`O=C(/C=C/c1ccccc1)CC(=O)c1ccccc1O` gave Tau fibril FP inconclusive, Tau fluor counter inconclusive, Coupling enz -1.5, KDM4E inh inconclusive, Tau fibril ThT 12.6µM* and Sfp PPTase inh inconclusive.
Screening CC(=O)[C@H]1[C@@H]2C(=O)N(c3cccc(Cl)c3)C(=O)[C@@H]2[C@H]2c3ccccc3C=CN21 returned Tau fibril FP -17.7%, Tau fluor counter -22.7%, Coupling enz -36.0*, KDM4E inh inconclusive, Tau fibril ThT inconclusive and Sfp PPTase inh inconclusive.
CNc1ccc(Br)cc(C(=O)/C=C/c2cc(OC)ccc2OC)c1=O was read as Tau fibril FP inconclusive, Tau fluor counter inconclusive, Coupling enz 0.5, KDM4E inh inconclusive, Tau fibril ThT 10µM* and Sfp PPTase inh -7.0%.
For O=C(NC1CCCCC1)c1c[nH]c2ccc(S(=O)(=O)Nc3ccccc3F)cc2c1=O the results were Tau fibril FP 28.2µM*, Tau fluor counter inconclusive and Tau fibril ThT -10.8%.
O=C(Cn1nnc(-c2ccccc2F)n1)OCC(=O)c1ccccc1 was read as Tau fibril FP -7.2%, Tau fluor counter -4.8%, Coupling enz 6.3, KDM4E inh 5.8%, Tau fibril ThT -1.8% and Sfp PPTase inh -29.4%.
For CCCCOc1ccc(CNC(=O)c2cnc3sc(N4CCC(C)CC4)nn3c2=O)cc1 the results were Tau fibril FP -2.1%, Tau fluor counter 0.7% and Tau fibril ThT 4.5%.
For C/C=C\C=C/C(=O)Nc1cccc(C2=NOC3(C2)C[C@H](C(N)=O)N(C(=O)Cc2ccc([N+](=O)[O-])cc2)C3)c1 (some centres undefined) the results were Tau fibril FP 5.3%, Tau fluor counter -10.8%, Coupling enz 0.3, KDM4E inh 0.5%, Tau fibril ThT inconclusive and Sfp PPTase inh 12.6µM*.
Screening CCN(CC#CCC1(O)c2ccccc2-c2ccccc21)CCO returned Tau fibril FP -5.3%, Tau fluor counter 1.3%, Coupling enz 3.2, KDM4E inh -0.8%, Tau fibril ThT -1.1% and Sfp PPTase inh 89.1µM*.
`COc1ccc(/C=C/C(=O)c2ccc(O)cc2O)cc1OC` gave Tau fibril FP -13.8%, Tau fluor counter -17.8%, Coupling enz 0.1, KDM4E inh -18.4%, Tau fibril ThT 7.08µM* and Sfp PPTase inh -37.5%.
`CCOC(=O)c1ccc(S(=O)(=O)N2CCN(C(C)=O)CC2)cc1` gave Tau fibril FP 12.7%, Tau fluor counter 4.9%, Coupling enz 0.5, KDM4E inh -10.4%, Tau fibril ThT 8.4% and Sfp PPTase inh 19.5%.
Screening Cc1cccc(NC(=S)NC2CCCCCC2)c1C returned Tau fibril FP -6.1%, Tau fluor counter -6.8%, Coupling enz 1.9, KDM4E inh -7.6%, Tau fibril ThT -6.8% and Sfp PPTase inh 3.6%.
Screening CCc1cc[n+](C2=C([O-])c3ccccc3C(=O)/C2=N\S(=O)(=O)c2cccs2)cc1 returned Tau fibril FP inconclusive, Tau fluor counter inconclusive, Coupling enz -55.4*, KDM4E inh inconclusive, Tau fibril ThT 12.6µM* and Sfp PPTase inh 11.1%.
For N#C/C(=C/c1ccc(F)cc1)C(N)=S the results were Tau fibril FP -3.4%, Tau fluor counter -12.1%, Coupling enz 1.3, KDM4E inh 0.6%, Tau fibril ThT inconclusive and Sfp PPTase inh 35.5µM*.
For Cc1ccc(NCC(=O)N/N=C/c2cccc(Oc3ccccc3)c2)cc1 the results were Tau fibril FP 14.6%, Tau fluor counter 10µM*[quencher], Coupling enz -1.8, KDM4E inh -4.6%, Tau fibril ThT inconclusive and Sfp PPTase inh 14.2%.
`Cc1ccc(C)c(N2CCN(Cc3nnnn3C3CCCCC3)CC2)c1` gave Tau fibril FP -4.8%, Tau fluor counter -18.7%, Coupling enz -2.0, KDM4E inh -20.9%, Tau fibril ThT inconclusive and Sfp PPTase inh 79.4µM*.
For Cc1cccc(NC(=O)c2cccc(N3CCCS3(=O)=O)c2)c1 the results were Tau fibril FP -5.9%, Tau fluor counter -7.1% and Tau fibril ThT -9.9%.
Screening CCN(CC)c1ccc(/C=C(\C#N)c2nc(-c3cccs3)c(NC(C)=O)s2)cc1 returned Tau fibril FP inconclusive, Tau fluor counter 6.31µM*[quencher], Coupling enz -8.4, KDM4E inh -6.2%, Tau fibril ThT inconclusive and Sfp PPTase inh inconclusive.
Screening O=C(O)CCNS(=O)(=O)c1ccc2ccccc2c1 returned Tau fibril FP -3.0%, Tau fluor counter -7.3%, Coupling enz 8.9, KDM4E inh 5.8%, Tau fibril ThT -10.4% and Sfp PPTase inh -1.0%.
For COc1ccc(N2C(S)=C(C#N)C(=O)NC2c2ccco2)cc1 (centres undefined) the results were Tau fibril FP inconclusive, Tau fluor counter -13.4%, Coupling enz 1.9, KDM4E inh 2.9%, Tau fibril ThT inconclusive and Sfp PPTase inh 28.2µM*.
`COc1ccc(OC)c(-n2c(-c3cccc(C)c3)n[nH]c2=S)c1` gave Tau fibril FP 1.0%, Tau fluor counter -2.4%, Coupling enz -2.0, KDM4E inh -12.7%, Tau fibril ThT -4.8% and Sfp PPTase inh 79.4µM*.
Nc1ccc(N=Nc2ccccc2)c2ccccc12 was read as Tau fibril FP inconclusive, Tau fluor counter 12.6µM*[quencher], Coupling enz -5.1, KDM4E inh -4.7%, Tau fibril ThT 7.08µM* and Sfp PPTase inh -15.4%.
Screening CCCCNC(=O)CNC(=S)N(Cc1ccc(C)cc1)Cc1ccco1 returned Tau fibril FP 5.2%, Tau fluor counter -19.4%, Coupling enz 0.6, KDM4E inh -4.9%, Tau fibril ThT -16.3% and Sfp PPTase inh 56.2µM*.

Source: PubChem BioAssay (National Center for Advancing Translational Sciences (NCATS))
